Test results taken from ChEMBL document CHEMBL3988442, “University of Dundee, Small-Polar-MMV Screening Library” (2021).
For some assays here: Measured potencies and affinities stand elsewhere.

Columns and labels:
Parameters in all cases: scale not given: direction of the effect not stated beside the values
[1] = molecular target: Protein translocase subunit SecA (Escherichia coli (strain K12)) (UniProt P10408); test: Assay to Identify E. coli SecA ATPase Inhibitors; format: functional; details: 30 µM
Protein translocase subunit SecA (Escherichia coli (strain K12)), sequence (P10408 whole entry): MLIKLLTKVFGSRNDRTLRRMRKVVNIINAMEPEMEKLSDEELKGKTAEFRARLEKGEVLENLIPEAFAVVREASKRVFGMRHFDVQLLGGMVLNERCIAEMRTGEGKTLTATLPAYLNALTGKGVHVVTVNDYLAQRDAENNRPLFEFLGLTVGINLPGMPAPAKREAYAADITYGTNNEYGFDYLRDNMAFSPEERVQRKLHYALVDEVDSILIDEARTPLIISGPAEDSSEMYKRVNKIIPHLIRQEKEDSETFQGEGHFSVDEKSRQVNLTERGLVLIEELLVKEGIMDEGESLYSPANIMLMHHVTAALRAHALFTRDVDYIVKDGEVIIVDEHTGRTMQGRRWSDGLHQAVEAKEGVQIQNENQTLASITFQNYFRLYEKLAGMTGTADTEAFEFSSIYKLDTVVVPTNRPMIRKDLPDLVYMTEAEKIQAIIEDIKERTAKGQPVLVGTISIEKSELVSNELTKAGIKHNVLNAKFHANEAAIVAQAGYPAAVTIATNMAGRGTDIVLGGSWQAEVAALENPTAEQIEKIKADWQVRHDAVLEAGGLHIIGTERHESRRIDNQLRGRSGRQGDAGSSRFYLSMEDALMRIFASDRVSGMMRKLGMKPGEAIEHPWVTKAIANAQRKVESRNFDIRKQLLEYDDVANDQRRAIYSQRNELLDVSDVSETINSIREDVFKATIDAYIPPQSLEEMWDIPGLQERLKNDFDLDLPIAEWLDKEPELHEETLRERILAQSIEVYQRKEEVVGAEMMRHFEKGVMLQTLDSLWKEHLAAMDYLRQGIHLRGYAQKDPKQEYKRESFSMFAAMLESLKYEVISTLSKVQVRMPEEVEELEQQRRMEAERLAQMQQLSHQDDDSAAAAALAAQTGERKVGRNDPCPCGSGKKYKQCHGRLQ

[2] = molecular target: T1, Ubiquitin-activating enzyme e1, putative (Leishmania donovani (strain BPK282A1)) (UniProt E9BSI1); test: Leishmania donovani Ubiquitin Activating Enzyme (LdE1); format: functional; details: 30 µM
T1 sequence (whole entry): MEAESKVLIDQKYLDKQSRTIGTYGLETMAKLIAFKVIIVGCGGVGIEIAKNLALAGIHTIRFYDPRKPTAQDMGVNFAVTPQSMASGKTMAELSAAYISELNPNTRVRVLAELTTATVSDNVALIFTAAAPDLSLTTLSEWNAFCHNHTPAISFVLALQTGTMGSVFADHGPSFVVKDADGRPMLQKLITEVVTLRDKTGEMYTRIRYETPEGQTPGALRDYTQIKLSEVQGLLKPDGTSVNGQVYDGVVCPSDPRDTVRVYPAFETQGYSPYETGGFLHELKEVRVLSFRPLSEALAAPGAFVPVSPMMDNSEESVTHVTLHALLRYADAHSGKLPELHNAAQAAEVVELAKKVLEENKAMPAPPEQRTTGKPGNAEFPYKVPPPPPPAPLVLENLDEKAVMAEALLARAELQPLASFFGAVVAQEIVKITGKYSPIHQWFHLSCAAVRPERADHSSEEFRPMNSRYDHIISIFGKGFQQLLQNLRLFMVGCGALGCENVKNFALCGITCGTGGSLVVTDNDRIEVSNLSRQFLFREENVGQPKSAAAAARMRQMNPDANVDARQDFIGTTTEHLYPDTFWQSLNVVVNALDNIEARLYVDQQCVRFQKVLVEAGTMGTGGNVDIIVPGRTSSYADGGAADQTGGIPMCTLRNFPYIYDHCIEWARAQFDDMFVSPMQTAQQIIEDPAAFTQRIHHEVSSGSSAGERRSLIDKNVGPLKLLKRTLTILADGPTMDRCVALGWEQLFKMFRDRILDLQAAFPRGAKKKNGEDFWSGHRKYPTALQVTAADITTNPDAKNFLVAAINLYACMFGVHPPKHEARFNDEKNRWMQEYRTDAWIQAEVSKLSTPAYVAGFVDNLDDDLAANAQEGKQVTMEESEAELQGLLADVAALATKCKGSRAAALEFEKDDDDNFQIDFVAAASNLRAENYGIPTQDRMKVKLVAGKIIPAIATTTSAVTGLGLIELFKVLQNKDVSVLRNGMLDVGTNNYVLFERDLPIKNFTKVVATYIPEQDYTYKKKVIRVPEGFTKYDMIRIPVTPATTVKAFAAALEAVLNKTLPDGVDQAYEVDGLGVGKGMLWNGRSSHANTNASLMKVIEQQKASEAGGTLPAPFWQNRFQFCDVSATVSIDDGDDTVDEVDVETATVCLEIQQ

[3] = molecular target: AMP-activated protein kinase, AMPK (Homo sapiens) (UniProt P54646+O43741+P54619+Q9UGJ0+Q9Y478+Q13131+Q9UGI9); test: AMP-dependent Kinase enzyme assay. An in vitro enzyme assay that detects ADP turnover that is directly proportional to AMPK activity. This uses naive AMPK that is activated during the assay with MK-8722; format: functional; details: 30 µM
[4] = molecular target: Sialic acid-binding Ig-like lectin 9 (Homo sapiens) (UniProt Q9Y336); test: Hs-Siglec9 ALPHAscreen SOP 20170721; details: 10 µM
Sialic acid-binding Ig-like lectin 9 (Homo sapiens), sequence (Q9Y336 whole entry): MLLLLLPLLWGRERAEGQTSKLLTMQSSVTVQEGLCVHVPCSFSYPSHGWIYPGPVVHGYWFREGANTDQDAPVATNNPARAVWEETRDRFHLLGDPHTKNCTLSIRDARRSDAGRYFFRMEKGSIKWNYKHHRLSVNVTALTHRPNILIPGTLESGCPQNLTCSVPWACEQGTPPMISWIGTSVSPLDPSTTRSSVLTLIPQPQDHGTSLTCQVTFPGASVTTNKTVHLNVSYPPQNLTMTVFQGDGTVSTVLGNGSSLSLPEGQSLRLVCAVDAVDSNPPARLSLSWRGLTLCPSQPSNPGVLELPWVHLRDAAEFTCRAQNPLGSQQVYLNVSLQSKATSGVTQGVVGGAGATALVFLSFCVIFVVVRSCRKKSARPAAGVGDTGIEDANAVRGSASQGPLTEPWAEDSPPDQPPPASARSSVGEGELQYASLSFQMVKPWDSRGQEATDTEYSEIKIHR

Trypanosoma cruzi = test: Trypanosoma cruzi phosphomannomutase and mannose-1-phosphate guanylyltransferase assay; format: functional; details: 10 µM
[5] = molecular target: T2, Arginase-2, mitochondrial (Homo sapiens) (UniProt P78540); test: in vitro enzyme assay to detect the production of urea directly proportional to the activity of Arginase II; format: functional; details: 33.3 µM; note: in the data most compounds retested in dose-response had high values
T2 sequence (whole entry): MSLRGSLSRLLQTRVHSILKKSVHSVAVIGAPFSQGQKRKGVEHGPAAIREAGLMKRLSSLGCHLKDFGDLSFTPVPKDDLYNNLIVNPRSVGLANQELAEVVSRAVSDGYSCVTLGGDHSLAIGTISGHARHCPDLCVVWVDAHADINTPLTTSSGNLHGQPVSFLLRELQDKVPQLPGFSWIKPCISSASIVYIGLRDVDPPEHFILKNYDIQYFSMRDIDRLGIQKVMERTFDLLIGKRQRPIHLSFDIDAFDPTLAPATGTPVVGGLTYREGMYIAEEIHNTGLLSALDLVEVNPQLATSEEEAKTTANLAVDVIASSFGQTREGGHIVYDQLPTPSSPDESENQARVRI

[6] = molecular target: T3, Proteasome subunit beta (Trypanosoma cruzi) (UniProt O96673); test: Trypanosoma cruzi proteasome chymotrypsin-like activity (TcProtChymo) assay.; note: in the data most compounds retested in dose-response had high values; format: functional; details: 9.37 µM
T3 sequence (whole entry): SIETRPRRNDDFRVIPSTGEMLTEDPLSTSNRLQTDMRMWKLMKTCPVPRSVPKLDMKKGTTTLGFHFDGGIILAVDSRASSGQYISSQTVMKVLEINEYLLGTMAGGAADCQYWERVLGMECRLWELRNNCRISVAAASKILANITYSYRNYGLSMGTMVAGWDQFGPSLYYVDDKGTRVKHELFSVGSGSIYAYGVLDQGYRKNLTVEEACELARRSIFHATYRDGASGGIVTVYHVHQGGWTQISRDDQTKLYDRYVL

Homo sapiens = organism: Homo sapiens; test: To identify inhibition of the IFN signalling (Jak-Stat) pathway via expression of an eGFP reporter gene under the control of an IFN-stimulated response element (ISRE) containing MxA promoter.; format: functional; details: 30 µM
[7] = molecular target: T4, Tyrosyl-tRNA synthetase, putative (Trypanosoma cruzi (strain CL Brener)) (UniProt Q4DSP6); test: Trypanosoma cruzi tyrosyl tRNA synthetase (TcYRS) _High Tyrosine SOP; format: functional; details: 30 µM; note: in the data most compounds retested in dose-response had high values
T4 sequence (whole entry): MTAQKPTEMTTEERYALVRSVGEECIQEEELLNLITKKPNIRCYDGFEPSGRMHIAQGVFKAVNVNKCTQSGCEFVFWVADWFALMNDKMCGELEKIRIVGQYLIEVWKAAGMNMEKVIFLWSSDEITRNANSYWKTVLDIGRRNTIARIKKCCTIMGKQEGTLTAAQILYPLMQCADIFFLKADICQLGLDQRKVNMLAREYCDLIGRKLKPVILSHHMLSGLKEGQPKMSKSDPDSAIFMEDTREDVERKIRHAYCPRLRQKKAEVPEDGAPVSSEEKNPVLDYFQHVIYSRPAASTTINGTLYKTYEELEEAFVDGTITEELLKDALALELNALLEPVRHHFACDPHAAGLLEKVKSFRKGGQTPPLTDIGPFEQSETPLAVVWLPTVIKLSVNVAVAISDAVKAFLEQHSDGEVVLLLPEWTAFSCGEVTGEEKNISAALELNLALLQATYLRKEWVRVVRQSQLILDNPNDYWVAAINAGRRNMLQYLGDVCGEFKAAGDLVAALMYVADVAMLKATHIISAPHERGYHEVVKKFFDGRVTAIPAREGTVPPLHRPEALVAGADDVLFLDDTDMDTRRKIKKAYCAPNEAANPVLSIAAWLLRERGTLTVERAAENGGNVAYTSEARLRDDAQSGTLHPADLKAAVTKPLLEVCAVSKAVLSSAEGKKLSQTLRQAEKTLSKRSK

[8] = molecular target: T4, Tyrosyl-tRNA synthetase, putative (Trypanosoma cruzi (strain CL Brener)); test: Trypanosoma cruzi tyrosyl tRNA synthetase (TcYRS) SOP; format: functional; details: 30 µM
[9] = molecular target: Chromo domain-containing protein 1 (Saccharomyces cerevisiae (strain ATCC 204508 / S288c) (Baker's yeast)) (UniProt P32657); test: ScCHD-1 Enzyme Inhibition Assay; format: functional; details: 30 µM; note: in the data most compounds retested in dose-response had high values
Chromo domain-containing protein 1 (Saccharomyces cerevisiae (strain ATCC 204508 / S288c) (Baker's yeast)), sequence (P32657 whole entry, the tested form may be a part): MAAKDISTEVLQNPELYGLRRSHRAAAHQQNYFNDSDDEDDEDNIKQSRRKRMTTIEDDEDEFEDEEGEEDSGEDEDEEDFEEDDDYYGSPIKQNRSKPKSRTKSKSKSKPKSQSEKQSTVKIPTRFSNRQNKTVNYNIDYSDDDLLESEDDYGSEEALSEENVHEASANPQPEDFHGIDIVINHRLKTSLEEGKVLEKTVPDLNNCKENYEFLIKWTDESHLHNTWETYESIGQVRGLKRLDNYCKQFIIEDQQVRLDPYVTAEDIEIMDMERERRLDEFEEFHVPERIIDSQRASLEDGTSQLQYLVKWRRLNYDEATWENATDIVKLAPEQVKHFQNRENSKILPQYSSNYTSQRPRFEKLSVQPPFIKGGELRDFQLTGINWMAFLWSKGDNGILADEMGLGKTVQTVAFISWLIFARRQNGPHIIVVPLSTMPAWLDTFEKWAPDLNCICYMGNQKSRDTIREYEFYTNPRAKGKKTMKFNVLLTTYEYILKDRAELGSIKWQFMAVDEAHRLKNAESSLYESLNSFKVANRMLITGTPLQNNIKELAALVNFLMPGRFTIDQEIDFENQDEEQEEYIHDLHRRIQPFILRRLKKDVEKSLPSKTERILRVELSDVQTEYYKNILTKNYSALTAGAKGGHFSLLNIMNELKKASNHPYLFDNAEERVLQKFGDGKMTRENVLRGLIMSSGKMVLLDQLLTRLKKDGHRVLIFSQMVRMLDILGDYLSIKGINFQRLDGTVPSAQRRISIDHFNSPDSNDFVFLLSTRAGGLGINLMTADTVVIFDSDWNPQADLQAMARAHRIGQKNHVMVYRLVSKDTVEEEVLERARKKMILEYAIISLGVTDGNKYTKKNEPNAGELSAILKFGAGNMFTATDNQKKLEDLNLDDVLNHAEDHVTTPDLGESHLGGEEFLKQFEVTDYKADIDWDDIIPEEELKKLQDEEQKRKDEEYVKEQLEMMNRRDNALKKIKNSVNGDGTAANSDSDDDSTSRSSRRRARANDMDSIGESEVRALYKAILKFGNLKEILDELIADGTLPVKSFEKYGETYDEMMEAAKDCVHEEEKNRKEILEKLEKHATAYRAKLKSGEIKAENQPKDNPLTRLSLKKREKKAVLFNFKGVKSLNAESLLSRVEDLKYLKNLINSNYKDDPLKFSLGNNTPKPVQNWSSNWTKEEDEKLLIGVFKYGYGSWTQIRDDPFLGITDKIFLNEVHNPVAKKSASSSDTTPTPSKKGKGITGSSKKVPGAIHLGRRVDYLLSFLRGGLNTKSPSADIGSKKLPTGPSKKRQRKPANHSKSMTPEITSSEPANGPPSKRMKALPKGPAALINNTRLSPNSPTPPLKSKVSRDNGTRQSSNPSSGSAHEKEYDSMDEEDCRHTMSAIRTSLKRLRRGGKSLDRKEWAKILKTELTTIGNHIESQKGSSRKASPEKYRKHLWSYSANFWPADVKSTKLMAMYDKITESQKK

Structure (SMILES)	Percent Effect [1] [%]	Percent Effect [2] [%]	Percent Effect [3] [%]	Percent Effect [4] [%]	Percent Effect (Trypanosoma cruzi) [%]	Percent Effect [5] [%]	Percent Effect [6] [%]	Percent Effect (Homo sapiens) [%]	Percent Effect [7] [%]	Percent Effect [8] [%]	Percent Effect [9] [%]
CCn1c(C(=O)N2CCN(C(=O)COC)CC2)cc2ccccc21	-10.4	13	-4.96	23.8	11.4	2.49	-0.169	10.3	7.77	21.9	-12.3
CN(C)S(=O)(=O)N1CCC(Oc2ccc(C#N)cc2)CC1	-1	1.39	2.51	-6.53	-6.12	1.77	16.8	17.2	2.1	2.56	-0.203
N#Cc1ncn(CCC(=O)Nc2ccc(Cl)cc2F)n1	1.65	8.22	-0.288	4.01	1.39	-1.6	18.4	30.7	11.5	21	-1.18
CC(=O)c1cccc(OCC(=O)NS(=O)(=O)c2ccc(C)s2)c1	-6.93	12.7	-2.86	9.9	4.63	-4.56	3.85	-8.7	3.45	13.9	-6.95
O=C(Cc1ccccc1)N1CCC2(CC(=O)N(c3ccsc3)C2)C1 (stereo unspecified)	-0.7	8.11	-4.26	-6.07	3.52	11.2	13.8	-6.08	14.8	-28.1	-3.9
CC1=N[C@@]2(CC[C@@H]3CN(S(=O)(=O)N(C)C)C[C@@H]32)C(=O)N1CC(C)C	1.29	8.11	2.53	-13.6	-6.75	4.78	13.3	6.52	5.41	10.3	-5.11
O=C(c1cscn1)N1CCC2(CCN(Cc3nccs3)C2)CC1	-1.95	2.7	2.22	3.97	0.293	-6.05	16.4	-17.2	1.08	5.13	5.03
CC(C)N1CCn2c(nc3cc(C(N)=O)ccc32)C1	-8.72	12	-4.63	7.53	0.393	-8.63	8.87	2.55	2.12	12.8	-11.8
CCn1nc(C)c2nnn(CC(=O)Nc3c(C)cccc3C)c(=O)c21	-7.15	17.3	-10.2	-3.51	5.5	-2.99	5.73	4.38	6.35	12.8	-16.1
Cc1cc(C)n(CC(=O)N2CCC(c3nc(C)no3)CC2)n1	-2.79	9.72	3.9	-0.831	2.43	3.09	9.3	-22.2	3.16	5.13	-4.51
CCS(=O)(=O)NCCNC(=O)c1cc(Cl)c2c(c1)OCCCO2	-1.06	8.11	-7.22	31.3	1.47	5.21	8.33	12.9	2.15	16.1	-5.31
O=C(NCCOc1cccc(Cl)c1)C1CC(=O)N(CC2CC2)C1 (stereo unspecified)	-3.05	26.3	6.34	-5.8	6.82	4.32	13.3	-1.81	4.43	25.9	-10.9
Cn1ccc(C(=O)NC2CCC23CCN(Cc2cccnc2)CC3)c1 (stereo unspecified)	-1.54	2.74	5.78	0.617	0	0.399	5.39	2.32	-1.04	-3.7	0.517
CC(C)c1ccc(-c2nnn(CCNS(C)(=O)=O)n2)cc1	-4.75	2.74	0.921	2.29	4.96	-2	4.71	-14	-4.17	8.64	-0.501
Fc1cnc(N2CCC3(COCc4cnc(NCC5CC5)nc43)C2)nc1 (stereo unspecified)	2.14	-2.74	27.5	4.49	-1.59	2.4	4.88	-6.32	1.04	3.7	2.6
COc1ccccc1[C@@H]1CN(C(=O)c2csc(C)n2)C[C@H]1C(=O)O	-2.85	1.39	-3.07	-2.56	-0.0972	5.3	16.7	-4.31	12.6	17.9	-3.19
